# Test results taken from PubChem BioAssay (NCATS).
# “And” between values parts separate entries of the source, which are not always exact repeats. Identical values can stand only once. Results filed as inconclusive are left out. Some structures have more than one record in an assay (separate samples or runs), and their calls can disagree. The source made the active and inactive calls. The call rests on the fitted dose curve; in most records, active means well fitted cell-killing curve with a large enough effect; inconclusive means small, poorly fitted or top-dose-only effect, or effect the other way; inactive means no such curve, though single readings can be large or run the other way.
# Assay: Viability qHTS for spleen associated tyrosine kinase inhibitor (SYKi) drug resistant MV4-11 cells (AID 1963824); further: nearly all actives have a fitted effect of over 35% in size
# Settings: SYKi-resistant MV4-11 viability, CellTiter-Glo, 72 h; series mostly up to 45 µM
# Description: Department of Medicine, Hematology/Oncology
# University Hospital Frankfurt, Germany.
# Trials have shown promising clinical activity of the selective SYK inhibitor entospletinib in patients with high expressing HOXA9/MEIS1 acute leukemias. As the development of resistance mechanisms is a common problem in the use of targeted drugs, we performed a chemical library screen to identify drug sensitivities in SYK inhibitor resistant AML cells. […] Glucocorticoids are potent immunosuppressants which work in part by inhibiting the transcription of cytokine genes.
# Described herein is a viability screen to look for activity in the SYK inhibitor drug resistant cell line against four NCATS compound libraries (MIPE 5.0, NPC, NPACT, and Kinase) totaling 11372 compounds. Active hits were reacquired for confirmation and further secondary assay testing.
# SEQUENCE No. (e.g., 1, 2, 3, etc.); […] (e.g., Cells, Incubation, Reagent, etc.); VALUE; DESCRIPTION.
# 1; Media; 2uL; white, solid-bottom Corning assay plate.
# 2; Compounds; 23nL; Echo acoustic dispenser.
# 3; Cell; 5uL; 500 cells per well.
# 4: Incubation; 72hr; 37 C, 5% CO2, 95% humidity.
# 5; Reagent; 3uL; CellTiter-Glo reagent (Promega).
# 6; Incubation; 10min; room temperature.
# 7; Detection; Luminescence; ViewLux plate reader (PerkinElmer).
# NOTES (numbers refer to Sequence numbers above
# 1. Quantitative high-throughput screening (qHTS) of small molecule compounds was conducted on drug resistant SYKi MV4-11 cell line.
# 2. Twenty-three nanoliter of small molecule compounds were added to each assay plates using the Echo acoustic dispenser (Beckman Coulter).
# 3. Cells were seeded into the assay plates at a final density of 500 cells in 5uL of media per well using the Multidrop Combi dispenser.
# 4. Plates were covered with stainless steel gasketed lids and incubated for 72 hours at standard cell culture conditions.
# 5. Viability was assessed by adding 3uL of CellTiter-Glo detection reagent (Promega).
# 6. Plates were covered with gasket lids and incubated for 10 minutes at room temperature.
# 7. Luminescence was measured on a ViewLux plate reader (PerkinElmer).
# Potency means the concentration at half of the fitted maximal effect.
Compound,Potency,"viability, % of control"
CN1C(=O)[C@@H](Cc2c[nH]c3ccccc23)N=C(c2ccccc2F)c2ccccc21,20.6 µM (active),–
CC(=O)NC1CCSC1=O (stereo not given),inactive,–
CCNC(=O)CC1N=C(c2ccc(Cl)cc2)c2cc(OC)ccc2-n2c(C)nnc21 (stereo not given),8.33 µM (active) and inactive and 517 nM (active),–
COc1ccc(CCNCc2ccc(OC)c3ccccc23)cc1,8.2 µM (active),–
Cc1cccc(C)c1NC(=O)CN1CCCC1=O,inactive,–
N#CC(O[C@@H]1O[C@H](CO)[C@@H](O)[C@H](O)[C@H]1O)c1ccccc1 (stereo not given in full),inactive,–
CN1CCN(c2ccc([N+](=O)[O-])c3no[n+]([O-])c23)CC1,8.33 µM (active),–
ClC1=C(Cl)[C@]2(Cl)[C@@H]3[C@@H]4C[C@@H]([C@H]5O[C@@H]45)[C@@H]3[C@@]1(Cl)C2(Cl)Cl,30.6 µM (active),–
O=C(NC(O)C(Cl)(Cl)Cl)NC(O)C(Cl)(Cl)Cl (stereo not given),inactive,–
Cc1cccc(NC(=O)N[C@H]2CN(C)c3ccccc3C(c3ccccc3)=N2)c1,16.4 µM (active),–
COc1ccc(C(c2ccc(OC)cc2)C(Cl)(Cl)Cl)cc1,21.5 µM (active),–
COc1cc(C(=O)N2CC[C@@H](O)[C@@H](N)C2)cc2nc(-c3cc4ccccc4n3CC3CC3)n(C)c12,9.34 µM (active),–
CC(C)(O)/C=C/C(=O)[C@](C)(O)[C@H]1[C@H](O)C[C@@]2(C)[C@@H]3CC=C4[C@@H](C[C@H](O)C(=O)C4(C)C)[C@]3(C)C(=O)C[C@]12C,0.282 µM (active),–
C/C(=C\c1csc(C)n1)[C@@H]1C[C@@H]2O[C@]2(C)CCC[C@H](C)[C@H](O)[C@@H](C)C(=O)C(C)(C)[C@@H](O)CC(=O)O1,0.0047 µM (active),–
C[C@@H](CN1CCC(n2c(=O)[nH]c3cc(Br)ccc32)CC1)NC(=O)[C@@H]1C[C@H]1c1ccccc1,6.51 µM (active),–
CC(CCc1ccc(O)cc1)O[C@@H]1O[C@H](CO[C@H]2OC[C@](O)(CO)[C@H]2O)[C@@H](O)[C@H](O)[C@H]1O (stereo not given in full),inactive,–
O=C1NC(=O)c2c1c1c3ccccc3[nH]c1c1[nH]c3ccccc3c21,0.0517 µM (active),–
C=C(C)[C@H]1Cc2c(ccc3c2O[C@@H]2COc4cc(OC)c(OC)cc4[C@@H]2C3=O)O1,0.0376 µM (active),–
C=CCN1C[C@H](C)N([C@H](c2ccc(C(=O)N(CC)CC)cc2)c2cccc(OC)c2)C[C@H]1C,–,93.3% [at 9.25 µM] (inactive)
CCCN1CCO[C@@H]2c3cc(O)ccc3OC[C@H]21,inactive,–

Compound,Potency,"viability, % of control"
CCC1(C2=NCCN2)Cc2ccccc2O1 (stereo not given),inactive,–
C=CCC1(C(C)CC)C(=O)NC(=O)NC1=O (stereo not given),inactive,–
O=C(OC[C@H]1O[C@@H](Oc2ccc(O)cc2CO)[C@H](O)[C@@H](O)[C@@H]1O)c1ccccc1,inactive,–
NNc1ccccc1,inactive,–
CC1(C)CC(O)CC(C)(C)N1O,inactive,–
Cn1cc(C2=C(c3cn(C4CCN(Cc5ccccn5)CC4)c4ccccc34)C(=O)NC2=O)c2ccccc21,5.25 µM (active),–
O=C(O)c1ccnc2cc(C(OCCN3CCCCC3)c3ccccc3Cl)[nH]c12 (stereo not given),inactive,–
CO/C=C(/C(=O)OC)c1ccccc1Oc1cc(Oc2ccccc2C#N)ncn1,8.63 µM (active),–
CN1C[C@H](CNC(=O)OCc2ccccc2)C[C@@H]2c3cccc4c3c(cn4C)C[C@H]21,8.41 µM (active),–
CN1CCCC1CCOC(c1cc2nccc(C(=O)O)c2[nH]1)c1ccccc1Cl (stereo not given),inactive,–
CC1NCCOC1c1ccccc1 (stereo not given),inactive,–
CC1=CC2/C=C(\C)CCC(O)C3OC(C)(C)OC3CC(=O)OC23C(=O)NC(CC(C)C)C3C1C (stereo not given),12.6 µM (active),–
N[C@@H](Cc1ccc(N(CCCl)CCCl)cc1)C(=O)O,7.5 µM (active) and 742 nM (active),–
CCCCCCn1c(=O)c(C(=O)Nc2ccc(C(=O)OCCC)cc2)c(O)c2ccccc21,–,83.2% [at 9.25 µM] (inactive)
CO[C@@H]1[C@@H](O)[C@@H](O[C@H]2CC[C@]3(C=O)C4CC[C@]5(C)[C@@H](C6=CC(=O)OC6)CC[C@]5(O)[C@@H]4CC[C@H]3C2)O[C@@H](C)[C@H]1O[C@@H]1O[C@H](CO[C@@H]2O[C@H](CO)[C@@H](O)[C@H](O)[C@H]2O)[C@@H](O)[C@H](O)[C@H]1O (stereo not given in full),1.38 µM (active),–
Cc1ccccc1C1=CCN(C)CC1,inactive,–
CN(C)[C@@H]1C(=O)C(C(N)=O)=C(O)[C@@]2(O)C(=O)C3=C(O)c4c(O)ccc(Cl)c4[C@@](C)(O)C3C[C@@H]12 (stereo not given in full),inactive,–
CCCCCOc1cc2c(cc1-c1cc(/C=C/C(=O)O)ccc1O)C(C)(C)CCC2(C)C,23.1 µM (active),–
Cc1ccc(S(=O)(=O)N[C@@H](CCCCN)C(=O)CCl)cc1,inactive,–
CCN1CCN(C(=O)Cc2ccc(Nc3ncc(F)c(Nc4ccc(C(=O)Nc5ccccc5Cl)cc4)n3)cc2)CC1,0.525 µM (active),–
